# Measured values as given in article PMC7862700, “An all-to-all approach to the identification of sequence-specific readers for epigenetic DNA modifications on cytosine”.
# Legend:
# Assay in all cases: DAPPL (digital affinity profiling via proximity ligation, sequencing); 10 mM Tris-HCl pH 7.5, 50 mM NaCl, 1 mM DTT, 4% glycerol, room temperature, 30 min; GST-TFs on glutathione beads, 16-mer random dsDNA library, 0.1% formaldehyde crosslink after washing; high values mean tight binding
# Settings in all cases: protein: recombinant; tags: N-terminal GST; dsDNA, one strand shown
# CRX = CRX (Homo sapiens, UniProt O43186 1-299)
# In short: (§1)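 Human transcription factors fused to GST were expressed in yeast, captured on glutathione beads, given DNA barcodes and pooled with a GST-only negative control. Pools were incubated with 200 nmole of a 16-mer random double-stranded DNA library in Tris/NaCl/DTT/glycerol buffer at room temperature for 30 min. They were then washed, crosslinked with 0.1% formaldehyde, proximity-ligated (BsaI/T4 ligase, 1 h, 37 °C), PCR-amplified and sequenced on an Illumina NextSeq500. Binding signal is each 6-mer's read frequency for a factor divided by its frequency for the GST control.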
# ETV1 = ETV1 (Homo sapiens, UniProt P50549 1-477)
# In short: as §1
# ERF = target: T1, ERF (Homo sapiens, UniProt P50548 1-548)
# T1 sequence: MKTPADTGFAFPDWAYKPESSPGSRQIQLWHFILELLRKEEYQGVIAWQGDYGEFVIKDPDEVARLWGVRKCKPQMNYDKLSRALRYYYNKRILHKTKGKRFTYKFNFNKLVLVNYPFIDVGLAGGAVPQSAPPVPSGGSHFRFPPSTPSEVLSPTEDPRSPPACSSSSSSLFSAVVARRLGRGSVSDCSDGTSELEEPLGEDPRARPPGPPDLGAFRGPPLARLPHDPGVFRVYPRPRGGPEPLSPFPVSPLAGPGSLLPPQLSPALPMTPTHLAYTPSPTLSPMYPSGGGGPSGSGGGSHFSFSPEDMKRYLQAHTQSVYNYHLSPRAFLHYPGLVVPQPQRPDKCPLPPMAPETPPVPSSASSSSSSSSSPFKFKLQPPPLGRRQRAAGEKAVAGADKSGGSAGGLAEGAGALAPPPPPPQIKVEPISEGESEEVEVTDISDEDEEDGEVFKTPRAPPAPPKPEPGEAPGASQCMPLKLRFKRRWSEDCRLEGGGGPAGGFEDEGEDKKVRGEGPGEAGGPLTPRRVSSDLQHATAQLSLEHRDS
# In short: as §1
# ETV3L = target: T2, ETV3L (Homo sapiens, UniProt Q6ZN32 1-361)
# T2 sequence: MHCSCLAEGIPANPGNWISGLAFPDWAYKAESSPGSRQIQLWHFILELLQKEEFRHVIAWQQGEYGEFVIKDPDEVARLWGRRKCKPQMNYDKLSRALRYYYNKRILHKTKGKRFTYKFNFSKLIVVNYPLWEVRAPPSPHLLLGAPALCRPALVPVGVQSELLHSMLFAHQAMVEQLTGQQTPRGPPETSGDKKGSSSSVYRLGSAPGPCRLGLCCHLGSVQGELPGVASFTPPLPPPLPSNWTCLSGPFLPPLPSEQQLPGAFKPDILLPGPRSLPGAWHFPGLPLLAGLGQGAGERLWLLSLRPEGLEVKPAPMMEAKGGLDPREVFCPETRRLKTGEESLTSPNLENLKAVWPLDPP
# In short: as §1
# ETS2 = target: T3, ETS2 (Homo sapiens, UniProt P15036 1-469)
# T3 sequence: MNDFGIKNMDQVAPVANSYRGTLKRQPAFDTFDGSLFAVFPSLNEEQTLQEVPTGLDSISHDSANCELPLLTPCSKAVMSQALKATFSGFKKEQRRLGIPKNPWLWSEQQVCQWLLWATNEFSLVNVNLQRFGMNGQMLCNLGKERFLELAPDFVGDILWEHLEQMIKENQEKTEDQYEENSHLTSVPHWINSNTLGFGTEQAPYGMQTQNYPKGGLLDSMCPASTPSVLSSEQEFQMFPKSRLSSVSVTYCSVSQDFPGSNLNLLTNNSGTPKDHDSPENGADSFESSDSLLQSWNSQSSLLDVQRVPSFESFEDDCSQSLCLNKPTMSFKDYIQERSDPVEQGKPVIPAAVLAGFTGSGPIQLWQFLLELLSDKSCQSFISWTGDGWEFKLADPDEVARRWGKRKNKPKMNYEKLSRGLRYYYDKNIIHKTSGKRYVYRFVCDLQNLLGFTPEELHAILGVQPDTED
# In short: as §1
# SPDEF = target: T4, SPDEF (Homo sapiens, UniProt O95238 1-335)
# T4 sequence: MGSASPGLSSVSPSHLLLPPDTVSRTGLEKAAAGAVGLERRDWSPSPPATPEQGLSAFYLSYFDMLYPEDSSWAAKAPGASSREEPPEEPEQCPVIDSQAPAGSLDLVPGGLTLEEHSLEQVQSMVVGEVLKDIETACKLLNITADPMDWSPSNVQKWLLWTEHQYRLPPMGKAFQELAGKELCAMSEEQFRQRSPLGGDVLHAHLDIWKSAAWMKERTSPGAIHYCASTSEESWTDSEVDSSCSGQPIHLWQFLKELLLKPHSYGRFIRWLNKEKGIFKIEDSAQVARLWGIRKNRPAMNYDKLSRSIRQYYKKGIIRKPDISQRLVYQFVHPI
# In short: as §1
# ETV7 = target: T5, ETV7 (Homo sapiens, UniProt Q9Y603 1-341)
# T5 sequence: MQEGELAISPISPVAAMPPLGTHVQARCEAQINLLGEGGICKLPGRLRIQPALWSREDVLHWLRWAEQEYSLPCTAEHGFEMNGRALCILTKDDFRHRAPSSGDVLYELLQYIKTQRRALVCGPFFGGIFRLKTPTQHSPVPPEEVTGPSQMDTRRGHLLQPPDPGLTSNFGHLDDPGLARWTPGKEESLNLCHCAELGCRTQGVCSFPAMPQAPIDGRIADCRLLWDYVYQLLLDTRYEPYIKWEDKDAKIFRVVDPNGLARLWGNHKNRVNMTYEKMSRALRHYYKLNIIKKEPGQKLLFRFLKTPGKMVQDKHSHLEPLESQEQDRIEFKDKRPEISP
# In short: as §1
# ELF5 = target: T6, ELF5 (Homo sapiens, UniProt Q9UKW6-2 1-255)
# T6 sequence: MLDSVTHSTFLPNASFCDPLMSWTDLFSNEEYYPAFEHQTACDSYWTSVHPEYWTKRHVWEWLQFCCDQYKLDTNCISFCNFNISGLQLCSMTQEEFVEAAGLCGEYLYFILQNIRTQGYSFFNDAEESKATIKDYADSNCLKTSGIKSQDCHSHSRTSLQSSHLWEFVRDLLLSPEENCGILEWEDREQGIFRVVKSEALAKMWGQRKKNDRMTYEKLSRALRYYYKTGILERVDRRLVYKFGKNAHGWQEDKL
# In short: as §1
# ETV3 = target: T7, ETV3 (Homo sapiens, UniProt P41162-2 1-143)
# T7 sequence: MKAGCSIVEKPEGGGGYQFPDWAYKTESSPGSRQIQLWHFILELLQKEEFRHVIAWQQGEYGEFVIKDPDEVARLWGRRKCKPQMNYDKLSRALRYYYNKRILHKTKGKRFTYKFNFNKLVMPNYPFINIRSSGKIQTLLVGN
# In short: as §1
# Sequence of ETV1 (P50549 whole entry): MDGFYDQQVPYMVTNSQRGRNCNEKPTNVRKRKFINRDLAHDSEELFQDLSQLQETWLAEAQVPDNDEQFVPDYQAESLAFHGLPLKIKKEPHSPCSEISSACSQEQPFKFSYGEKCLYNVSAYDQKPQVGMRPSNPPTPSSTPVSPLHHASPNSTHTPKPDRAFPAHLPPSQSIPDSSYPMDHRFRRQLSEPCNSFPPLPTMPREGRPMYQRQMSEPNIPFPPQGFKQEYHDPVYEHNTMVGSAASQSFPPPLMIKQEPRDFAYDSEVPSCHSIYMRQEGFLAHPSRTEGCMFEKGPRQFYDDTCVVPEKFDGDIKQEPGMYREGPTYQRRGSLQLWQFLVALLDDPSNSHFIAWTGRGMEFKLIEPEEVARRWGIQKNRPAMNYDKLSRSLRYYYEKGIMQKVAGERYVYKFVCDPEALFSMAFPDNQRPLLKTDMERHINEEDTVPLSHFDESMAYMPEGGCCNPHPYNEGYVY
# Sequence of CRX (O43186 whole entry, the tested form may be a part): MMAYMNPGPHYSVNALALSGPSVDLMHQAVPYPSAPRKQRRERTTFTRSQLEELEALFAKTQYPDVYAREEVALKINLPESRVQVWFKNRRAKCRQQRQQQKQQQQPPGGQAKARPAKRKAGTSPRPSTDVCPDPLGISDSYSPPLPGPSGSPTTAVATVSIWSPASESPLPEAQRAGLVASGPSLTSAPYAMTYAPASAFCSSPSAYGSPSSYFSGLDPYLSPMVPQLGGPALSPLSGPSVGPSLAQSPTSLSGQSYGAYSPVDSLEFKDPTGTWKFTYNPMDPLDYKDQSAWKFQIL
sequence,measurement,setting,value
GGTCTT,binding signal,CRX,"1.15 fold enrichment (6-mer frequency, TF over GST control)"
same,binding signal,ETV1,"1.11 fold enrichment (6-mer frequency, TF over GST control)"
same,binding signal,ERF,"1.22 fold enrichment (6-mer frequency, TF over GST control)"
same,binding signal,ETV3L,"1.07 fold enrichment (6-mer frequency, TF over GST control)"
same,binding signal,ETS2,"1.23 fold enrichment (6-mer frequency, TF over GST control)"
same,binding signal,SPDEF,"1.12 fold enrichment (6-mer frequency, TF over GST control)"
same,binding signal,ETV7,"1.19 fold enrichment (6-mer frequency, TF over GST control)"
same,binding signal,ELF5,"1.2 fold enrichment (6-mer frequency, TF over GST control)"
same,binding signal,ETV3,"1.16 fold enrichment (6-mer frequency, TF over GST control)"
